Reference: PubChem BioAssay (NCATS)
Records with an inconclusive call do not appear. Some structures have more than one record in an assay (separate samples or runs), and their calls can disagree. Calls of active or inactive are those of the source. Unless noted, calls follow the shape of the dose curve; as a rule, active = well fitted curve in the direction sought with a large enough effect; inconclusive = small, poorly fitted or top-dose-only effect, or another doubt; inactive = no such curve, though single readings can be large; an effect the other way counts as inactive or inconclusive.

Assays:
C33A = test: Primary qHTS to identify gynecologic anti-cancer compounds using libraries of approved drugs and bioactive compounds (AID 1345084); conditions: Gynecologic cancer cell panel viability, ATPlite luminescence, 48 h; series mostly up to 57.5 µM; also: nearly all actives have a fitted effect of over 55% in size; also: potency is read from the fitted curve at half-maximal effect
Summary of the method: (§1)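 Cells, 1,000 per well, plated 16 h, then exposed 48 h at 37 C to compounds. Viability by ATPlite luminescence after 15 min at room temperature.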

CASKI = test: as above; conditions: Gynecologic cancer cell panel viability, ATPlite luminescence, 48 h; series mostly up to 57.5 µM
Summary of the method: as §1

Es-2 = test: as above; conditions: Gynecologic cancer cell panel viability, ATPlite luminescence, 48 h; series mostly up to 57.5 µM
Summary of the method: as §1

HeLa = test: as above; conditions: Gynecologic cancer cell panel viability, ATPlite luminescence, 48 h; series mostly up to 57.5 µM
Summary of the method: as §1

Hek293T = test: as above; conditions: Gynecologic cancer cell panel viability, ATPlite luminescence, 48 h, control line for the selectivity index; series mostly up to 57.5 µM
Summary of the method: as §1

JEG-3 = test: as above; conditions: Gynecologic cancer cell panel viability, ATPlite luminescence, 48 h; series mostly up to 57.5 µM
Summary of the method: as §1

OV90 = test: as above; conditions: Gynecologic cancer cell panel viability, ATPlite luminescence, 48 h; series mostly up to 57.5 µM
Summary of the method: as §1

PA-1 = test: as above; conditions: Gynecologic cancer cell panel viability, ATPlite luminescence, 48 h; series mostly up to 57.5 µM
Summary of the method: as §1

SKOV3 = test: as above; conditions: Gynecologic cancer cell panel viability, ATPlite luminescence, 48 h; series mostly up to 57.5 µM
Summary of the method: as §1

Tov-21-G = test: as above; conditions: Gynecologic cancer cell panel viability, ATPlite luminescence, 48 h; series mostly up to 57.5 µM
Summary of the method: as §1

Tov112D = test: as above; conditions: Gynecologic cancer cell panel viability, ATPlite luminescence, 48 h; series mostly up to 57.5 µM
Summary of the method: as §1

[1] = Drug repurposing screens with cells derived from glioblastoma tumor samples (AID 1345199); conditions: GBM patient neurospheres viability, ATP luminescence, 48 h; also: nearly all actives have a fitted effect of over 40% in size; also: potency is read from the fitted curve at half-maximal effect; as to activity, negative = cell killing: % is scaled to controls: 0 for no effect and ±100 for the full control effect
Summary of the method: (§2)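 Four patient lines of CD133+ GBM neurospheres were screened at several concentrations; hits were retested in those lines plus three slower-growing GBM lines, using 48-hour treatment and ATP-based viability.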

astro = test: as above; conditions: viability, ATP luminescence, 48 h; series mostly up to 45.9 µM
Summary of the method: as §2

WaGa = test: qHTS assay to identify novel small-molecules to repurpose for Merkel cell carcinoma treatment (AID 1296009); conditions: MCC and control cell lines, CellTiter-Glo viability, 72 h; series mostly up to 46 µM; also: nearly all actives have a fitted effect of over 60% in size; also: potency is read from the fitted curve at half-maximal effect
Summary of the method: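 qHTS format: cells treated with library compounds in DMSO across 8 (NPC) or 11 (MIPE) concentrations. Readout after 72 hr at 37 degree celsius was CellTiter-Glo luminescence.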

[2] = target: Nuclear receptor subfamily 1 group I member 2 (Rattus norvegicus) (UniProt Q9R1A7); test: qHTS assay for small molecule activators of the rat pregnane X receptor (rPXR) signaling pathway (AID 651751; call rule not given here; also: 0% is about no effect); conditions: rPXR reporter cells, luciferase (One-Glo), 24 h
CAOV3 = test: Primary qHTS to identify gynecologic anti-cancer compounds using libraries of approved drugs and bioactive compounds (AID 1345084); conditions: Gynecologic cancer cell panel viability, ATPlite luminescence, 48 h; series mostly up to 57.5 µM; also: nearly all actives have a fitted effect of over 55% in size; also: potency is read from the fitted curve at half-maximal effect
Summary of the method: as §1

[3] = at 45.9 µM (top of the series), tumour line B
[4] = at 46.1 µM (top of the series), tumour line C

Nuclear receptor subfamily 1 group I member 2 (Rattus norvegicus), sequence (Q9R1A7 whole entry, looked up): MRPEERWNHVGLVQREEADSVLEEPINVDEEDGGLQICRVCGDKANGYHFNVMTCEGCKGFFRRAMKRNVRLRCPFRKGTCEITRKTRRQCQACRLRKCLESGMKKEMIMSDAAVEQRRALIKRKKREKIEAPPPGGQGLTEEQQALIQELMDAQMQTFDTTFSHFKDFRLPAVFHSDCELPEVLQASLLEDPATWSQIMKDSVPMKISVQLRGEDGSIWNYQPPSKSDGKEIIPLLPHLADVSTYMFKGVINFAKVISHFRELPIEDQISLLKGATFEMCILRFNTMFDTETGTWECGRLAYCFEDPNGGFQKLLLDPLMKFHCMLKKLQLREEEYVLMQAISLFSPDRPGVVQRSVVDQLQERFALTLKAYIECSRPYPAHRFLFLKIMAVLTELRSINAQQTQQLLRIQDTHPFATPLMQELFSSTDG

N[C@@H]1CONC1=O
inactive: Potency (C33A) | Potency (CASKI) | Potency (Es-2) | Potency (HeLa) | Potency (Hek293T) | Potency (JEG-3) | Potency (OV90) | Potency (PA-1) | Potency (SKOV3) | Potency (Tov-21-G) | Potency (Tov112D) | activity, negative = cell killing [1, 3] -2.69% | activity, negative = cell killing ([1]; at 45.9 µM (top of the series), tumour line D) 4.98% | activity, negative = cell killing ([1]; at 46 µM (top of the series), tumour line A) -17.4% | activity, negative = cell killing [1, 4] -0.848% | Potency (astro)

Cc1c(C)c2c(c(C)c1O)CCC(C)(COc1ccc(CC3SC(=O)NC3=O)cc1)O2 (centres undefined)
active: Potency (astro) 10 µM
16.8 µM (active) and inactive: Potency (WaGa)
inactive: Potency (C33A) | Potency (CASKI) | Potency (Es-2) | Potency (HeLa) | Potency (Hek293T) | Potency (JEG-3) | Potency (OV90) | Potency (PA-1) | Potency (Tov-21-G) | Potency (Tov112D) | activity, negative = cell killing [1, 3] -4.67% | activity, negative = cell killing [1, 4] -19.7% | max response [2] -12.9%

C#Cc1cccc(Nc2ncnc3cc(OCCOC)c(OCCOC)cc23)c1
inactive: Potency (C33A) | Potency (CASKI) | Potency (Es-2) | Potency (HeLa) | Potency (Hek293T) | Potency (JEG-3) | Potency (OV90) | Potency (PA-1) | Potency (Tov112D)
active: Potency (WaGa) 29.6 µM | Potency (SKOV3) 10 µM

CCOc1cc(C(=O)Nc2ccc(Cl)c(-c3nc4ccccc4[nH]3)c2)cc(OCC)c1OCC
inactive: Potency (WaGa) | Potency (CAOV3) | Potency (CASKI) | Potency (Es-2) | Potency (HeLa) | Potency (Hek293T) | Potency (JEG-3) | Potency (OV90) | Potency (PA-1) | Potency (Tov-21-G) | Potency (Tov112D)

COc1cc2c(cc1OC)CN(CCc1ccc(NC(=O)c3cccc4c(=O)c5cccc(OC)c5[nH]c34)cc1)CC2
inactive: Potency (C33A) | Potency (CAOV3) | Potency (CASKI) | Potency (Es-2) | Potency (HeLa) | Potency (Hek293T) | Potency (JEG-3) | Potency (OV90) | Potency (PA-1) | Potency (SKOV3) | Potency (Tov-21-G) | Potency (Tov112D)

CCc1cncnc1N1CCN(Cc2nc3ccc(C(F)(F)F)cc3[nH]2)CC1
inactive: Potency (C33A) | Potency (CASKI) | Potency (Es-2) | Potency (HeLa) | Potency (Hek293T) | Potency (JEG-3) | Potency (OV90) | Potency (PA-1) | Potency (Tov-21-G) | Potency (Tov112D)

COc1cccc2cc(-c3nc(C4CCC(C(=O)O)CC4)n4ncnc(N)c34)[nH]c12 (centres undefined)
active: Potency (C33A) 7.94 µM | Potency (Es-2) 7.08 µM | Potency (OV90) 7.94 µM | Potency (PA-1) 3.16 µM | Potency (SKOV3) 11.2 µM | Potency (Tov-21-G) 3.55 µM
inactive: Potency (HeLa) | Potency (JEG-3)

Oc1ccc(C2CNCCc3c2cc(O)c(O)c3Cl)cc1 (centres undefined)
inactive: Potency (C33A) | Potency (CASKI) | Potency (Es-2) | Potency (HeLa) | Potency (Hek293T) | Potency (JEG-3) | Potency (OV90) | Potency (PA-1) | Potency (SKOV3) | Potency (Tov-21-G) | Potency (Tov112D) | activity, negative = cell killing [1, 4] 2.51% | Potency (astro)

Nc1nc2c(ncn2COCCO)c(=O)[nH]1
inactive: Potency (C33A) | Potency (Es-2) | Potency (HeLa) | Potency (Hek293T) | Potency (JEG-3) | Potency (OV90) | Potency (PA-1) | Potency (SKOV3) | Potency (Tov-21-G) | Potency (Tov112D) | activity, negative = cell killing ([1]; at 20 µM (top of the series), tumour line C) -13.6% | activity, negative = cell killing ([1]; at 21.2 µM (top of the series), tumour line B) -4.96% | activity, negative = cell killing ([1]; at 21.3 µM (top of the series), tumour line A) -33.2% | Potency (astro)

COc1cc(Oc2ccnc3cc(OC)c(OC)cc23)ccc1NC(=O)NC(C)c1nccs1 (centres undefined)
inactive: Potency (WaGa) | Potency (C33A) | Potency (CAOV3) | Potency (CASKI) | Potency (Es-2) | Potency (HeLa) | Potency (Hek293T) | Potency (JEG-3) | Potency (OV90) | Potency (PA-1) | Potency (SKOV3) | Potency (Tov-21-G) | Potency (Tov112D)

CCOc1ccn(-c2ccc(F)cc2)c(=O)c1C(=O)Nc1ccc(Oc2ccnc(N)c2Cl)c(F)c1
inactive: Potency (WaGa) | Potency (C33A) | Potency (CASKI) | Potency (Es-2) | Potency (Hek293T) | Potency (JEG-3) | Potency (OV90) | Potency (PA-1) | Potency (SKOV3) | Potency (Tov-21-G) | Potency (Tov112D)
